According to the supplement of paper PMC11417369:
± gives the standard deviation of the averaged measurements. The full ranking holds about 25,000 sequences; the median of “ln(normalized median fluorescence intensity)” is about 7.9, and the highest 2% start at about 11. Shown is part of a subset that was picked to be rich in the highest values.

The sequences below were run on PfAP2-I AP2 domain 3 (GST-tagged) (assay: gcPBM binding intensity (ln(normalized median fluorescence intensity)); higher = stronger DNA binding).
Procedure, shortened: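 In this array assay, P. falciparum DNA-binding domains with a GST tag, expressed in E. coli, were applied for 1 h to primer-extended double-stranded 36-bp intergenic genomic probes and negative controls on an Agilent 4 × 180k array. Bound protein was visualised with Alexa488 anti-GST antibody at 488 nm. Binding intensity is the highest Masliner-normalised natural-log median intensity across replicate spots of either probe orientation.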

Point of comparison: “GTTAGGATAGATTAGACATGCACATAAATGCACTTC [TGCATGCA_site561]”, “gcPBM binding intensity (ln)” value 11.1 ± 0.34. Against it:
- TAATGGTGTTCATGTGGTACACTTTATAAATTGGCA [XGTACX_site729] — lower, 7.9 ± 0.47
- CCCTTTTATTAAAATTCACACACATAAATTTTTATA [CACACA_site8611] — lower, 8.06 ± 0.41
- TATAAAAAAAAAAAATATATATATATATAAATATAA [TGCATGCA_negctrl_site367] — lower, 7.28 ± 0.37
- ACTTAGGAAATAAAACGTACATTAAATATATACATA [XGTACX_site2990] — lower, 7.84 ± 0.35
- AAATAAAAAAGTAGTACACACTTCACGATATTTTTT [CACACA_site6015] — lower, 7.89 ± 0.43
- CATCAAGTGAATTGTTGTACTTTACATTGTTTTTAT [XGTACX_site7261] — lower, 7.89 ± 0.69
- AAAAAATATTATATATGTACATAATATTTTTTTTTT [XGTACX_site5909] — lower, 7.47 ± 0.39
- ACATACTCAAATAGCACACACATAAATAAAAATGTA [CACACA_site3864] — lower, 8.42 ± 0.099
- AAAAGAAAATATATGTGTACTAAAATATATATATAT [XGTACX_site3817] — lower, 9.455 ± 0.021
- AAATCGTGTACATTGACACACATAATTTTTTTTATA [CACACA_site2463] — lower, 8.09 ± 0.38
- ATCATCTTTATTCAAGTGCACTGAAAATTTTTTATA [GTGCAC_site9801] — the same, 11.1 ± 0.32
- TTATTTTATTTTTGTGCACACTGATAAATTGAAAAG [CACACA_site2949] — within error, 10.8 ± 0.22
- ACATATTATTCAAGTGCACACTTTATATTTATGATT [CACACA_site3295] — lower, 9.715 ± 0.035
- TACATCATCTATAAGGTGCATTTTAGTTCTATTAAA — within error, 10.3 ± 0.58
- TCCTTTATTTTTAAAGTGCATATACATGTACATTAT [GTGCAC_site9445] — lower, 9.675 ± 0.078
- AAAAAAAAAAGAAACACACACATATAGATTTATAAC [CACACA_site6927] — lower, 7.69 ± 0.69
- AAGTTTAAAATCTTTGCACACATATAAATAAATATA [CACACA_site2554] — lower, 8.94 ± 0.12
- AGAAAAATAAACAAATGTACAAATTATTACTATATA [XGTACX_site1087] — lower, 7.63 ± 0.34
- TTAAAAAACTATAATACACACCAAAAATATGCACAT [CACACA_site7079] — lower, 9.44 ± 0.7
- TAGAAACTATGTAATGCACACCAAAATAAAATTATT [CACACA_site8578] — lower, 10.4 ± 0.33
- AAAAATATAATATAATGTACACATAAACAAAAAAAA [XGTACX_site3658] — lower, 7.92 ± 0.57
- AAAAATATAATATAATGTACACAAAAAAAAAAAAAT [XGTACX_site4914] — lower, 8.18 ± 0.15
- ATATAATATTAGTGCACACACAAAAATGTACTAAAC [CACACA_site632] — within error, 11.3 ± 0.54
- ATATTACAAATATAATGTACAAAATATAAATATGCA [XGTACX_site8106] — lower, 7.62 ± 0.3
- GTATATAATATTAGTGCACACACAAAAATGTACTAA [CACACA_site8112] — within error, 11.4 ± 0.55
- CTATAATATTAGTGCACACACAAAAATGTACTAAAC [CACACA_site6442] — within error, 11.6 ± 0.62
- AAAAATATAATATAATGTACACAAAAAAAAAAAATC [XGTACX_site1427] — lower, 7.93 ± 0.52
- GAAACTATGTAATGCACACCAAAATAAAATTATTAA [CACACA_site1904] — within error, 10.9 ± 1
- ATAATAAATACACTAGTGCAAAATAATATATGTACT [GTGCAC_site9707] — lower, 10.4 ± 0.22
- AGAAGAAATATGTAAAAAATTTTATATTCACACACA [GTGCAC_negctrl_site441] — lower, 8.15 ± 0.33
- ATAAATTCATACATTTGTACACAAAAAAAAAAAAAA [XGTACX_site2435] — lower, 8.12 ± 0.57
- TTTTTTTTTTCTTTTTGTACATATTCATAACAAGTA [XGTACX_site2784] — lower, 8.12 ± 0.5
- AATGTAACAACTTTTTGTACTTAAGAAATAATAAAT [XGTACX_site3310] — lower, 7.64 ± 0.61
- TAATTAAAAAATAAAAAAAAAAAAAATTAAAACAAA [CACACA_negctrl_site500] — lower, 7.2 ± 0.58
- TGTTATATGTTCAAATGTACAAATCATATACATGTT [XGTACX_site3192] — lower, 7.5 ± 0.65
- AAAATTAGATTATGCACACACACTTAAAAATAATAA [CACACA_site1975] — lower, 9.97 ± 0.46
- AGGATATGCAGACACACACACATATAGATTTATATA [CACACA_site7100] — lower, 7.74 ± 0.55
- ATTTTTTCTAATGGGTGTACTGAAACGTATTTTATT [XGTACX_site6573] — lower, 8.16 ± 0.58
- TTTGTGGTTACATGTGCACACACTTATTTCGTTCTT [CACACA_site1435] — lower, 9.38 ± 0.4
- TATAATATATTCATGTGTACATATATTTCGAACATA [XGTACX_site1754] — lower, 8.01 ± 0.2
- ATTTTATTTTCATATGAACACACATATATATATTAT [CACACA_site8741] — lower, 8.35 ± 0.45
- GTAATTAAAATATATACACACAAAGGCTATTAAATA [CACACA_site1011] — lower, 7.68 ± 0.52
- AATTAATGGCTAAAGGTGCACAATATATATATTACA — within error, 11.3 ± 0.19
- ATAATTATATGGCTAGCACACAATAAATAATTATAT [CACACA_site3815] — lower, 7.92 ± 0.42
- TTACATACAATTGGTGTGCACATATATATATATATA — lower, 10.29 ± 0.049
